An excerpt weighted towards active compounds, which were near 7.5% of everything screened.
FLuc modulator: firefly luciferase modulation, counter-screen for miR-21 project. P08659. purified FLuc, Km substrates, luminescence inhibition. Potency, µM (top dose mostly 57.5 µM), inactives show at the top dose activity change, negative = inhibition, most hits filed as inhibitors. 360,000 compounds, 6.9% hits;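 also: plate controls were vehicle for no effect and reference inhibitor for full effect; nearly all actives have a fitted effect of over 55% in size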
Target sequence (P08659 whole entry, looked up): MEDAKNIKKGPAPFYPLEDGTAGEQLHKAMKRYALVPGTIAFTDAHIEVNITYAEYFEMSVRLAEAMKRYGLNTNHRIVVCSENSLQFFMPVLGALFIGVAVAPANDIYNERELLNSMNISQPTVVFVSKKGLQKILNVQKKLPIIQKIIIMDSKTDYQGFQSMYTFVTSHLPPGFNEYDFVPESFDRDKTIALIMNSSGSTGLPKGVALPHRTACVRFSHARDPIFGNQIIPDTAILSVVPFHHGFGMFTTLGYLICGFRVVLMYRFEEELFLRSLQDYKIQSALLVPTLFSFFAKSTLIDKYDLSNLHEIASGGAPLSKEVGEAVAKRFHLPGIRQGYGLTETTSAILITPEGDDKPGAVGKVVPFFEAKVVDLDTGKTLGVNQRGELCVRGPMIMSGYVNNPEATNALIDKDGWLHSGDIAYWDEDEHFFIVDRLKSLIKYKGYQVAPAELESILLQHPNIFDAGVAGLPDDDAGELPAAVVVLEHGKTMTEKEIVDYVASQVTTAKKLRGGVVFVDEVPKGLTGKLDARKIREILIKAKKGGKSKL
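Purified P. pyralis luciferase, 10 nM final, with Km-level 10 uM D-luciferin and 10 uM ATP in 50 mM Tris acetate pH 7.5, 10 mM Mg acetate, 0.01% Tween-20, 0.05% BSA; 6-point qHTS titration about 60 µM downward; luminescence read.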
NPC1 promoter act: activators of NPC1 promoter; Huh7 NPC1 promoter luciferase reporter, 24 h; Potency, µM (top dose mostly 9.22 µM), inactives show at the highest dose activation, most hits filed as activators; 320,000 compounds, 2.4% hits; AID 485313; also: % of control where 0% means no effect; nearly all actives have a fitted effect of over 60% in size
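Quantitative HTS used a cell-based reporter: Huh7 cells stably bearing the NPC1 promoter upstream of luciferase were treated with compounds for 24 h, and promoter activation was read as luminescence.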
Rab9 prom act: activators of Rab9 promoter; Huh7 Rab9 promoter-luciferase reporter, luminescence, 24 h; Potency, µM (top dose mostly 9.22 µM), inactives show at the top dose activation, negative = inhibition, most hits filed as activators; 320,000 compounds, 2.8% hits; also: % of control where 0% means no effect; nearly all actives have a fitted effect of over 60% in size
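Luciferase signal after 10 min detection reagent at ambient indicates Rab9 promoter upregulation; stably transfected Huh7 cells were treated 24 h with compound in DMSO at 37 °C, 5% CO2.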
SMN2 splice enh: SMN2 splice variant enhancement | HEK293 SMN2-luciferase splicing reporter, luminescence, 30-36 h | 210,000 compounds, 2.8% hits | Potency, µM (titrated, usually from 46.1 µM), inactives show at the top dose activity change, positive = activation, hits mostly activators | AID 1458; also: % of control where 0% means no effect; nearly all actives have a fitted effect of over 55% in size
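HEK293 cells carry an SMN2 […]–luciferase reporter in which exon 7 inclusion puts luciferase in frame. Cells were plated 10-12 h before compound addition, then incubated 30-36 h at 37C. ONE-Glo luminescence was read; sodium butyrate at 4.5 mM final served as control.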
ELG1 genotox: inducers of genotoxicity in HEK293T ELG1-luciferase cells; HEK293T ELG1-luciferase reporter, luminescence, 16 h; Potency, µM (series often up to 46 µM), without a hit: at the top dose activity change, positive = activation, usual class: activators; 330,000 compounds, 1.3% hits; also: % of control where 0% means no effect; nearly all actives have a fitted effect of over 60% in size
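Reporter readout depends on ELG1 protein level, which increases with genetic stress. After 16 hr compound exposure at 37 °C, luciferase activity was quantified using ONE-Glo.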
The depositor's hits bear a star; ? = inconclusive; nt = no result given; [ ] = another dose, or the depositor's remark. Calls follow the shape of the dose curve; as a rule, active = well fitted curve in the direction sought with a large enough effect; inconclusive = small, poorly fitted or top-dose-only effect, or another doubt; inactive = no such curve, though single readings can be large; an effect the other way counts as inactive or inconclusive. Potency is read from the fitted curve at half-maximal effect.

SMILES	FLuc modulator	NPC1 promoter act	Rab9 prom act	SMN2 splice enh	ELG1 genotox
CN(C)C(=O)c1cn(-c2ccccc2)nc1-c1cc2ccccc2oc1=O	-5.0%	-0.5%	0.0%	21.0%	-4.4%
C#Cc1ccc([C@@H]2C=C(C(=O)NCc3ccccc3)O[C@H](OCc3ccc(CO)cc3)C2)cc1	-0.5%	1.3%	-1.0%	nt	-11.0%
O=[N+]([O-])c1cccc2ccc(/C=C/c3ccc(C(F)(F)F)cc3)nc12	-18.8%	25.8%	22.3%	-0.1%	-0.1%
CCc1ccc(/C=C2\SC(=S)N(CCC(=O)Nc3cc(C)on3)C2=O)cc1	16.9µM*	1.5%	-5.9%	nt	-1.7%
Cc1onc(-c2ccccc2)c1C(=O)c1c[nH]c(C(=O)NCc2ccncc2)c1	1.3%	-1.9%	2.7%	-13.1%	-2.7%
O=C(c1ccco1)N1CCN(Cc2nc(Cc3ccccc3)no2)CC1	-2.4%	9.9%	-3.7%	nt	-0.7%
CC1CCCC(NC(=O)CN(C)S(=O)(=O)c2cnc[nH]2)C1C (configuration not stated)	-1.6%	0.5%	-10.1%	-22.6%	-0.5%
CSc1nc(-c2ccc(F)cc2)cc(=O)[nH]1	?	-1.8%	-0.5%	17.5%	3.9%
Nc1c(C(=O)Nc2ccc3c(c2)OCCO3)nnn1Cc1cccc(Cl)c1	?	?	?	nt	11.6%
Cc1ccc(-c2cc(C(=O)NCc3cccnc3)no2)cc1	10.7µM*	?	?	21.7%	13µM*
NNC(=O)COc1ccc(-c2nccc(-c3ccc(F)cc3)n2)cc1	?	-14.0%	-11.1%	nt	7.4%
Brc1ccc(-c2cn3c(n2)SCC3)cc1	5.36µM*	1.12µM*	0.708µM*	10µM*	10.3µM*
Fc1ccc(COc2cccc3cccnc23)cc1	16.9µM*	?	?	28.9%	?
CCc1ccc(C(=O)COC(=O)c2ccc(-c3nnc(-c4ccccc4)o3)cc2)cc1	-3.8%	0.891µM*	0.562µM*	7.94µM*	?
COCc1cc(C)nc2sc(C(=O)Nc3ccccc3F)c(N)c12	19µM*	23.1%	26.3%	nt	14.9%
CC(=O)c1ccc(NC(=O)c2cc(-c3ccc(Cl)c(Cl)c3)on2)cc1	4.5%	nt	nt	5.6%	nt
OC(CNCc1cccs1)c1ccccc1 (configuration not stated)	-0.4%	-0.9%	-0.5%	nt	-1.1%
Cc1ccc2oc(-c3ccccc3)c(C(=O)O)c(=O)c2c1	21.3µM*	3.55µM*	?	?	?
COc1ccc(-c2ccc(NC(=O)c3ccc(Br)o3)cc2)nn1	?	2µM*	1.12µM*	nt	2.06µM*
CC1=CC2=NC(=O)/C(=C\c3cc(C)n(-c4ccc(F)cc4)c3C)C(=N)N2O1	2.9%	-2.2%	-2.6%	-9.1%	2.6%
CC(=O)Nc1cccc(/C(C)=N/NC(=O)c2ccc(O)cc2)c1	?	3.7%	1.7%	8.3%	0.5%
Cc1cccc(-n2cnc3cc(C(=O)N4CCCCC4)ccc32)c1	23.9µM*	?	?	?	20.1%
C[C@H](NC(=O)N1CCC(Cc2ccccc2)CC1)C(=O)O	-2.9%	1.7%	-3.1%	nt	-2.9%
CN1CCN(c2ccc(-c3cccc(NC(=O)COc4ccc(Cl)cc4Cl)c3)nn2)CC1	0.477µM*	?	?	nt	0.651µM*
Nc1c(-c2ccccn2)cnn1-c1nc(-c2ccc(F)cc2)cs1	9.53µM*	24.2%	7.3%	-2.4%	8.7%
SMILES	FLuc modulator	NPC1 promoter act	Rab9 prom act	SMN2 splice enh	ELG1 genotox
CCc1cc2c(SCC(=O)Nc3ccc(NC(C)=O)cc3)ncnc2s1	2.6%	2.5%	1.6%	nt	0.3%
CC(O)c1cccc(N=Cc2ccc3ccccc3c2O)c1 (configuration not stated)	26.9µM*	-5.5%	2.3%	nt	-1.5%
COc1ccc(-c2noc(-c3ccccc3OCC(=O)Nc3ccc(C(C)=O)cc3)n2)cc1	-1.2%	nt	nt	nt	nt
Cc1nc2ccc(NC(=O)N3CCOCC3)cc2s1	-18.1%	1.5%	-1.0%	21.2%	7.1%
CCOC(=O)C1=C2c3ccc4ccccc4c3CC(C)(C)N2C(=O)C1=O	-17.6%	-0.7%	0.0%	-11.6%	-2.6%
O=C(N/C=C/c1ccco1)NCc1ccccc1	-10.2%	-1.6%	1.3%	7.4%	0.4%
O=C(Nc1ccccc1N1CCCC1)c1ccc([N+](=O)[O-])o1	3.4%	-3.6%	5.7%	nt	-8.2%
N=c1oc2ccccc2cc1C(=O)Nc1ccccc1	0.757µM*	0.501µM*	1.26µM*	nt	0.82µM*
OC[C@@H]1O[C@H](n2cnc3c(/C=C(\O)c4ccccc4)ncnc32)[C@H](O)[C@@H]1O	nt	nt	nt	-1.3%[9.22 µM]	nt
Cc1ccc(/C=N/NC(=O)c2cccc([N+](=O)[O-])c2)o1	-4.0%	2.2%	0.8%	-21.8%	-0.7%
CC(C)C(NC(=O)OCc1ccccc1)C(=O)OCC(=O)N1CCCCC1 (configuration not stated)	16.9µM*	29.0%	?	?	20.6µM*
O=C(Nc1ccc(F)cc1Cl)c1ccc2c(=O)n3c(nc2c1)CCCCC3	-3.3%	?	?	12.1%	?
COC(=O)c1ccc(NC(=O)n2ncc3c(C)cccc32)cc1	-1.3%	nt	nt	nt	nt
CCOc1ccc(C(=O)Nc2cc(-c3ccccc3)no2)cc1	1.51µM*	nt	nt	?	nt
C[C@H](NS(=O)(=O)c1ccc(Cl)c(Cl)c1)C(=O)OCc1cc(=O)n2cc(Br)ccc2n1	1.1%	1.1%	-2.1%	3.1%	-2.8%
O=C(Cc1ccccn1)c1ccc(Cl)cc1	12µM*	?	2.82µM*	nt	?
O=C(Cn1c(COc2ccccc2)nc2ccccc21)Nc1cccc(Cl)c1	-11.7%	-2.4%	1.2%	nt	11.3%
c1ccc(CSc2ccc(-c3ccccn3)nn2)cc1	4.78µM*	0.794µM*	2.24µM*	0.794µM*	2.31µM*
Clc1ccc2nc(-c3ccc(Cl)nc3)[nH]c2c1	12µM*	2.24µM*	17.1%[1.84 µM]	nt	?
Cc1ccc(NC(=O)c2cccc(NC(=O)CCC(=O)O)c2)cc1C	8.49µM*	-3.4%	4.9%	-4.6%	2.5%
c1coc(-c2nc(-c3ccco3)c(-c3ccco3)nc2-c2ccco2)c1	-8.2%	-1.7%	0.4%	-8.5%	2.3%
Cc1cc(/C=N/O)c(C)n1-c1ccccc1	16.9µM*	8.0%	17.1%	4.6%[1.84 µM]	9.5%
COc1ccc(-n2c(=S)[nH]c3sc(-c4ccccc4)cc3c2=O)c(OC)c1	26.9µM*	-5.7%	1.1%	nt	-1.1%
COc1cc(NC(=O)CN2C(=O)c3ccccc3S2(=O)=O)c(OC)cc1Cl	1.1%	-1.9%	-8.0%	-4.0%	0.5%

From PubChem
